Assay results published in the supplement of paper PMC10849652.
Targets with a hit are over-represented here; the source holds about 7,900 in all. About 0.6% of all pairs of compound and target were hits. Unmarked numbers belong to inactive results.

Legend:
Experiment in all cases: log2 fold change, soluble protein after heating vs DMSO (PISA); higher = thermal stabilisation; K562 cells, 10 uM, 30 min; active = over 0.2 and 3.5 SD of the protein, either way, in both replicates (recomputed)
erlotinib = compound: C#Cc1cccc(Nc2ncnc3cc(OCCOC)c(OCCOC)cc23)c1 [erlotinib]
How it was run: (§1)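 K562 cells at 2×10^6 cells/mL were given 10 μM compound for 30 min. Aliquots then went through 3 min of heating across 48°C-58°C, were pooled, and were extracted in PBS with 0.5% NP-40 at 4°C, and the supernatant after 21,000xg for 90 min was quantified by TMTpro 16plex LC-MS/MS with channel sums equalised. Thermal stability relative to control samples, from duplicates, is given as log2 fold change.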

[1] = compound: C/C(=N\NC(=O)C1=CC(=CC=C1)S(=O)(=O)N2CCOCC2)/C3=C(C=CC(=C3)Cl)O
How it was run: as §1

[2] = compound: C1=CC(=C(C=C1Cl)C2=NC3=NC=CN=C3C(=N2)NC4=CC=NC=C4)F
How it was run: as §1

[3] = compound: C1=CC(=CC=C1C2=NC3=C(N2)C=C(C=C3)C(=O)N)OC4=CC=C(C=C4)Cl
How it was run: as §1

[4] = compound: C1=CC2=C(C=CC(=C2)/C=C\3/C(=O)NC(=NCC4=CC=CS4)S3)N=C1
How it was run: as §1

[5] = compound: C1=CC2=NC=CN=C2C=C1/C=C/3\C(=O)NC(=O)S3
How it was run: as §1

[6] = compound: C1=CC=C(C=C1)C2=NC(=C(N2)C3=CC=NC=C3)C4=CC(=C(C=C4)Cl)O
How it was run: as §1

[7] = compound: C1=CC=C2C(=C1)C3=NNC4=CC=CC(=C43)C2=O
How it was run: as §1

[8] = compound: C1CCN(C1)C(=O)NC2=CC=CC(=C2)NC3=NC=C(C(=N3)NCCC4=CN=CN4)Br
How it was run: as §1

[9] = compound: C1CN(CCC1(CC2=CC=C(C=C2)Cl)N)C3=NC=NC4=C3C=CN4
How it was run: as §1

IRAK-1-4 Inhibitor I = compound: C1COCCN1CCN2C3=CC=CC=C3N=C2NC(=O)C4=CC(=CC=C4)[N+](=O)[O-] [IRAK-1-4 Inhibitor I]
How it was run: as §1

ibrutinib = compound: C=CC(=O)N1CCC[C@@H](n2nc(-c3ccc(Oc4ccccc4)cc3)c3c(N)ncnc32)C1 [ibrutinib]
How it was run: as §1

[10] = compound: CC(=O)c1cnc2ccc(-c3cc(Cl)c(O)c(Cl)c3)nc2c1N[C@H]1CC[C@H](CN(C)C)CC1
How it was run: as §1

ralimetinib = compound: CC(C)(C)Cn1c(N)nc2ccc(-c3[nH]c(C(C)(C)C)nc3-c3ccc(F)cc3)nc21 [ralimetinib]
How it was run: as §1

[11] = compound: CC(C)(O)CC(=O)NCCn1ccc2ncnc(Nc3ccc(Oc4cccc(C(F)(F)F)c4)c(Cl)c3)c21
How it was run: as §1

[12] = compound: CC(C)C1=C2N=C(C=C(N2N=C1)NCC3=CC=CC=C3)NCCCCCCN
How it was run: as §1

[13] = compound: CC(C)C[C@@H](C=O)NC(=O)[C@H](CC(C)C)NC(=O)[C@H](CC(C)C)NC(=O)OCc1ccccc1
How it was run: as §1

pinometostat = compound: CC(C)N(C[C@H]1O[C@@H](n2cnc3c(N)ncnc32)[C@H](O)[C@@H]1O)[C@H]1C[C@@H](CCc2nc3cc(C(C)(C)C)ccc3[nH]2)C1 [pinometostat]
How it was run: as §1

[14] = compound: CC1=C(C(CC(=O)N1)C2=CC=C(C=C2)C(F)(F)F)C(=O)NC3=C(C=C4C(=C3)C=NN4)F
How it was run: as §1

[15] = compound: CC1=C(C2=C(C=C1)C(=O)C3=CC=CC=C3N2CCCN)C
How it was run: as §1

UniProt Q8NC56, sequence (Q8NC56 whole entry, looked up): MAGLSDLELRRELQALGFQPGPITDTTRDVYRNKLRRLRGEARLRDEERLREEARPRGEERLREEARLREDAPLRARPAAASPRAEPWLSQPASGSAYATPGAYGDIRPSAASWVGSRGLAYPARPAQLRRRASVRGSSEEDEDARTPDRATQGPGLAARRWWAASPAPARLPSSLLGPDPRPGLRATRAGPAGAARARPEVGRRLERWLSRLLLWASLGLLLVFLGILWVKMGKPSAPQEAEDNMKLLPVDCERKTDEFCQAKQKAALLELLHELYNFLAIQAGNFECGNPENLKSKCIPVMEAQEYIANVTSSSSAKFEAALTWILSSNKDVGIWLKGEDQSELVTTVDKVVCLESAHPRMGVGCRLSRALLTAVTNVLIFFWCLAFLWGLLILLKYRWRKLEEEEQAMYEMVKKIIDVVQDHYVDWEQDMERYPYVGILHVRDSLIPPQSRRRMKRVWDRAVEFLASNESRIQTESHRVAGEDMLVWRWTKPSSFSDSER
UniProt P20700, sequence (P20700 whole entry, looked up): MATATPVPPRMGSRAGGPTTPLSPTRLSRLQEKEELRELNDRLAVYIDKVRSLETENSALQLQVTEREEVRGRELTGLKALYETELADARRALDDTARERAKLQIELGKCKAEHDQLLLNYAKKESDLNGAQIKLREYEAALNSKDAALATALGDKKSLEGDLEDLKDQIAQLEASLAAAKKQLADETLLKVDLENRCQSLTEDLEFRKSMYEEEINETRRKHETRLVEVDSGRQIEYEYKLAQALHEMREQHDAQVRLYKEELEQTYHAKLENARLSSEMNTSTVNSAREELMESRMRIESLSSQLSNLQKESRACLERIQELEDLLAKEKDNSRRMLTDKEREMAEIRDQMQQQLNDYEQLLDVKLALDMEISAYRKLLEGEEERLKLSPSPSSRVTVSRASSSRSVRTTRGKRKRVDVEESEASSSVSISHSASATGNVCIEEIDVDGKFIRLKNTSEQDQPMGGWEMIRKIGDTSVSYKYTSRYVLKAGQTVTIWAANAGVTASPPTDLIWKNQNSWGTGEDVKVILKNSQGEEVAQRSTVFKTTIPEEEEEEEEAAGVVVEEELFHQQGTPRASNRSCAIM
UniProt Q9H0C8, sequence (Q9H0C8 whole entry, looked up): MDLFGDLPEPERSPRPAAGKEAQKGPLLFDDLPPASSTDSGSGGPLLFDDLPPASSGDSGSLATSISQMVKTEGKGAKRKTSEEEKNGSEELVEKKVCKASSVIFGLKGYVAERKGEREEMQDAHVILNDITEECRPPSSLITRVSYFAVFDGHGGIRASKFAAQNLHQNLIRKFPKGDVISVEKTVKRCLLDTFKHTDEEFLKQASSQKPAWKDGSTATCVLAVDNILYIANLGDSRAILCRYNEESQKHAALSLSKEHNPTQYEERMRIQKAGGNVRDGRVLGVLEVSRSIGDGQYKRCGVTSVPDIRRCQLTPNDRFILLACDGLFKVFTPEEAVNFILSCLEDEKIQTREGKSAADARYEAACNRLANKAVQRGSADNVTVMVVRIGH
UniProt Q15528, sequence (Q15528 whole entry, looked up): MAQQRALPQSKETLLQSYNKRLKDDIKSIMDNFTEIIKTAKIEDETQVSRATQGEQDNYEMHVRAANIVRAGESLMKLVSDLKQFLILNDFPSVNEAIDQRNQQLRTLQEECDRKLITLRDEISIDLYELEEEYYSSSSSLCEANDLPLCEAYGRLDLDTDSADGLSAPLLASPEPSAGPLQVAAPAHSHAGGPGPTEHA
UniProt Q16539, sequence (Q16539 whole entry, looked up): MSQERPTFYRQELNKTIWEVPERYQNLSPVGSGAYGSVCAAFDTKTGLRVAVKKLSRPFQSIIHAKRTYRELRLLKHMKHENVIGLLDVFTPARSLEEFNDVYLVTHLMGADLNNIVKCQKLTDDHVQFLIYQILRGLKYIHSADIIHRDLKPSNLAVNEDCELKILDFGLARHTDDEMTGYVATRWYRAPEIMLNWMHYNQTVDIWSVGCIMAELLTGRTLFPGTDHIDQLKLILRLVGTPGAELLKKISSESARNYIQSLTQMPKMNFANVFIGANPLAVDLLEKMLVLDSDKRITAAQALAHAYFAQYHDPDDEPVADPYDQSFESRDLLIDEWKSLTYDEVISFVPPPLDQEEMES
UniProt P11717, sequence (P11717 whole entry, looked up): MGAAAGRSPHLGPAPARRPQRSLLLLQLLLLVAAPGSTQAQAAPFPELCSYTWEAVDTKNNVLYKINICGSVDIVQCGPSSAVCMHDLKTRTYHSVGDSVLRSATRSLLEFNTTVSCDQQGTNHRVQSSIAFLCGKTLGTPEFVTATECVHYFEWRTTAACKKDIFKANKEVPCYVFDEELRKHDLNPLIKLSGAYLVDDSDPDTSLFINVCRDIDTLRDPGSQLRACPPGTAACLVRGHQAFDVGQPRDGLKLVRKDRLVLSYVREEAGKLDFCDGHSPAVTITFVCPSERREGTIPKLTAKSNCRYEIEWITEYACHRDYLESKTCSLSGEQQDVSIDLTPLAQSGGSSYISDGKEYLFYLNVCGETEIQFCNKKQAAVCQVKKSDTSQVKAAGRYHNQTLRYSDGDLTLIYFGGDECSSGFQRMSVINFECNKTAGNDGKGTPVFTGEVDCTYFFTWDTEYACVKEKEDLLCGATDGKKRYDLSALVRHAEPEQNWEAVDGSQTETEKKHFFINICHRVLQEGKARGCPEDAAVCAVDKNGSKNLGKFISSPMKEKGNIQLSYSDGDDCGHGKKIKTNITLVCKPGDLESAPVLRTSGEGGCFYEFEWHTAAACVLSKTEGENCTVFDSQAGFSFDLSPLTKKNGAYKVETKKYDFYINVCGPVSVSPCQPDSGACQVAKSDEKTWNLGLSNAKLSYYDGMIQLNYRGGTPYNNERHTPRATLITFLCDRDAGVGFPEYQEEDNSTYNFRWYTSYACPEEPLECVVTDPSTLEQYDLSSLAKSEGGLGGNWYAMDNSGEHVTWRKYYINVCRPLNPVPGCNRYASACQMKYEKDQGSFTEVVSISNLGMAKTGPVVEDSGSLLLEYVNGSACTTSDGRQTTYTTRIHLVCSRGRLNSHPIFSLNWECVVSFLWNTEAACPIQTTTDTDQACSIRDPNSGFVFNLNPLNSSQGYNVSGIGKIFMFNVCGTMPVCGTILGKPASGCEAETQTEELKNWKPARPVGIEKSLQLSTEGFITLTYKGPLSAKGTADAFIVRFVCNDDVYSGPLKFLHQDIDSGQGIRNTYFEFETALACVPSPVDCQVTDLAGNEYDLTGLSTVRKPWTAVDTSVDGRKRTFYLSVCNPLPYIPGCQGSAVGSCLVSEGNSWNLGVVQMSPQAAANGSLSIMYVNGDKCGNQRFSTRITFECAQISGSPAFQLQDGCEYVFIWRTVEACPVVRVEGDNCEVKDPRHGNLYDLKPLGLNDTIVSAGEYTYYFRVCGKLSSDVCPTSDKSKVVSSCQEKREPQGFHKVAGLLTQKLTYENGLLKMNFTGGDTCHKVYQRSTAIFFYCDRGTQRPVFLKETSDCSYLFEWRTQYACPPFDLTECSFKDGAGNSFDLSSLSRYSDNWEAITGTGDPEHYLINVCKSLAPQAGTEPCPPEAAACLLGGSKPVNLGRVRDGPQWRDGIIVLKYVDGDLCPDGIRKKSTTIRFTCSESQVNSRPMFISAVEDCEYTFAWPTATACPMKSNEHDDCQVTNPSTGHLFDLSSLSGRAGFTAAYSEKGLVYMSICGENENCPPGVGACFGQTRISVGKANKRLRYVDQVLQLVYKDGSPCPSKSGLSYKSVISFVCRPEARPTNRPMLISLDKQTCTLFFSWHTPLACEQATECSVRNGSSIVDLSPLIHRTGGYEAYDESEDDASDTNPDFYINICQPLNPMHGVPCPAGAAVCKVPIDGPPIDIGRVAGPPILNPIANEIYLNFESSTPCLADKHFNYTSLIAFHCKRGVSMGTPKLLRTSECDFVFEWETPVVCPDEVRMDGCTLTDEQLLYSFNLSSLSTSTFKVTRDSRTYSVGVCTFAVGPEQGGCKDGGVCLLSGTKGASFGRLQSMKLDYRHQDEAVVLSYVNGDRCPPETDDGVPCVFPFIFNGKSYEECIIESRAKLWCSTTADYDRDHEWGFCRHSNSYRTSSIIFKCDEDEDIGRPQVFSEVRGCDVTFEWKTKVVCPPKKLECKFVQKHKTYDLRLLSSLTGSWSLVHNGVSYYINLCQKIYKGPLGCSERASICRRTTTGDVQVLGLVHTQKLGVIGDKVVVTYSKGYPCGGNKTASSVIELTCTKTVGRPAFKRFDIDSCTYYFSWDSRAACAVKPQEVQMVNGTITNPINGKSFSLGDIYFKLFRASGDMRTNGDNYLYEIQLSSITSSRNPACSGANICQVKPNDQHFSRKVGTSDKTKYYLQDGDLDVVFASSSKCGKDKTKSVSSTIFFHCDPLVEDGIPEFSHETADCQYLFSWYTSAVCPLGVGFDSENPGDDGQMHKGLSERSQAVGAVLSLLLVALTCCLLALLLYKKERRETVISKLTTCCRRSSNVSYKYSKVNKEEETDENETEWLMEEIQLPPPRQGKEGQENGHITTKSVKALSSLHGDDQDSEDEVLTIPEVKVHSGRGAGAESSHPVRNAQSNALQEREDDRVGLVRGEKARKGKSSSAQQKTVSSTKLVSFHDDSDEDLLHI
UniProt P36507, sequence (P36507 whole entry, looked up): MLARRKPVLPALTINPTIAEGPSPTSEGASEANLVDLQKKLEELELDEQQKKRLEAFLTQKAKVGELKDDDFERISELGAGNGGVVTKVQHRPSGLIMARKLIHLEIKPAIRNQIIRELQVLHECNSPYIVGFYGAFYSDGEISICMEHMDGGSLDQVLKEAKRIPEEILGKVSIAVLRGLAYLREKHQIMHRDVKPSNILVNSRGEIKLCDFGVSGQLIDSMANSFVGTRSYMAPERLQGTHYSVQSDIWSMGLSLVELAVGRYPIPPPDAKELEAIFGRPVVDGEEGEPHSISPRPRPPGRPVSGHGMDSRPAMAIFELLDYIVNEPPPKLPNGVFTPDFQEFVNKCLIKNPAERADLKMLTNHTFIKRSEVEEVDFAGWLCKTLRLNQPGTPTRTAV

| Target | log2 fold change (erlotinib) | log2 fold change [1] | log2 fold change [2] | log2 fold change [3] | log2 fold change [4] | log2 fold change [5] | log2 fold change [6] | log2 fold change [7] | log2 fold change [8] | log2 fold change [9] | log2 fold change (IRAK-1-4 Inhibitor I) | log2 fold change (ibrutinib) | log2 fold change [10] | log2 fold change (ralimetinib) | log2 fold change [11] | log2 fold change [12] | log2 fold change [13] | log2 fold change (pinometostat) | log2 fold change [14] | log2 fold change [15] |
| --- | --- | --- | --- | --- | --- | --- | --- | --- | --- | --- | --- | --- | --- | --- | --- | --- | --- | --- | --- | --- |
| LEMD2 (UniProt Q8NC56) | 0.04 | 0.007 | -0.054 | -0.002 | 0.11 | 0.001 | 0.042 | 0.008 | -0.016 | 0.046 | 0.015 | 0.082 | -0.066 | -0.02 | -0.024 | -0.63 (active) | 0.022 | -0.014 | -0.051 | 0.131 |
| LRBA (UniProt P50851) | 0.007 | 0.024 | 0.068 | 0.002 | 0.031 | 0.051 | 0.011 | -0.002 | 0.012 | 0.015 | 0.015 | -0.02 | -0.006 | -0.023 | -0.059 | -0.091 | 0.005 | 0.008 | -0.005 | -0.004 |
| LEO1 (UniProt Q8WVC0) | 0.132 | 0.108 | 0.194 | -0.079 | -0.006 | 0.007 | -0.035 | -0.039 | -0.076 | -0.045 | 0.134 | 0.026 | -0.027 | -0.031 | -0.044 | -0.016 | 0.068 | 0.019 | 0.019 | -0.394 (active) |
| LARP4 isoform 4 (UniProt Q71RC2) | 0.015 | 0.007 | -0.123 | 0.055 | 0.086 | 0.002 | -0.028 | -0.044 | -0.004 | -0.035 | -0.091 | 0.037 | -0.128 | 0.068 | 0.046 | -0.19 | 0.059 | 0.114 | 0.133 | -0.054 |
| KLC2 (UniProt Q9H0B6) | 0.036 | 0.063 | 0.008 | -0.044 | 0.078 | 0.025 | -0.039 | 0.006 | -0.063 | -0.007 | -0.035 | -0.024 | -0.309 (active) | 0.041 | -0.02 | -0.107 | 0.083 | 0.023 | -0.03 | 0.133 |
| KDM1A isoform 2 (UniProt O60341) | 0.059 | 0.039 | 0.006 | -0.028 | 0.075 | -0.015 | 0.059 | -0.026 | -0.03 | -0.069 | -0.014 | 0.014 | -0.123 | 0.175 | -0.111 | -0.041 | 0.031 | 0.046 | 0.012 | -0.05 |
| MAP2K2 (UniProt P36507) | 0.021 | -0.005 | 0.05 | -0.001 | 0.054 | -0.005 | -0.058 | -0.029 | -0.003 | 0.016 | 0.045 | 0.012 | -0.496 (active) | 0.105 | -0.065 | -0.02 | 0.056 | 0.003 | 0.011 | -0.001 |
| LDAH isoform 2 (UniProt Q9H6V9) | 0.116 | 0.052 | -0.101 | -0.041 | 0.047 | 0 | 0.018 | 0 | 0.06 | -0.006 | 0.039 | 0.066 | -0.039 | 0.077 | 0.464 (active) | -0.286 (active) | 0.019 | 0 | -0.053 | 0.073 |
| IPO11 isoform 2 (UniProt Q9UI26) | -0.063 | 0.066 | 0.074 | 0.013 | 0.016 | 0.038 | 0.011 | -0.023 | 0.001 | -0.009 | 0.011 | -0.014 | 0.039 | -0.016 | -0.095 | 0.018 | -0.039 | -0.035 | 0.002 | -0.018 |
| MED22 (UniProt Q15528) | -0.11 | 0.035 | -0.013 | -0.036 | 0.061 | -0.002 | 0.022 | -0.071 | -0.156 | 0.259 | 0.013 | 0.076 | -0.058 | 0.064 | 0.039 | -0.016 | 0.076 | 0.012 | -0.007 | 0.096 |
| LMNB1 (UniProt P20700) | -0.06 | 0.071 | 0.001 | 0.029 | -0.073 | 0.064 | -0.07 | -0.151 | -0.079 | 0.001 | -0.004 | -0.03 | -0.22 | 0.015 | 0.091 | -0.048 | 0.031 | 0.011 | 0.01 | -0.082 |
| MFSD5 isoform 2 (UniProt Q6N075) | 0.147 | 0.057 | 0.041 | 0.115 | -0.061 | 0.038 | -0.144 | 0.109 | 0.014 | 0.034 | -0.068 | -0.016 | -0.007 | 0.019 | -0.017 | -0.053 | 0.003 | 0.049 | 0.039 | -0.061 |
| MAPK14 isoform 2 (UniProt Q16539) | 0.313 | -0.051 | 0.936 (active) | -0.136 | 0.01 | -0.013 | 1 (active) | 0.207 | 0.021 | -0.102 | -0.011 | 0.001 | 1.01 (active) | 1.48 (active) | -0.096 | -0.218 | -0.089 | -0.141 | -0.152 | -0.013 |
| IGF2R (UniProt P11717) | -0.052 | 0 | 0 | 0.025 | -0.012 | 0.003 | 0.009 | -0.021 | 0.002 | 0.012 | -0.002 | 0.013 | 0.016 | -0.038 | -0.007 | -0.218 (active) | -0.009 | 0.005 | 0.029 | -0.071 |
| LMNA (UniProt P02545) | -0.025 | 0.116 | 0.009 | -0.106 | -0.031 | 0.035 | -0.049 | -0.171 | -0.086 | 0.013 | 0.006 | -0.023 | -0.18 | -0.058 | 0.115 | 0.076 | 0 | -0.057 | 0.005 | -0.017 |
| ILKAP (UniProt Q9H0C8) | 0.096 | 0.26 | 0.071 | -0.02 | 0.126 | 0.011 | 0.022 | 0.088 | -0.092 | -0.076 | -0.07 | -0.016 | -0.055 | -0.024 | -0.133 | -0.078 | -0.053 | -0.004 | 0.017 | 0.032 |
